PubChem BioAssay
Active and inactive are the calls of the source.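 The calls were made as follows: active = compound raises insulin release from rat beta cells at 5 mM glucose, no numeric limit stated; inactive = the rest.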

Experiment: stimulators of nuclear beta-catenin in C2C12, primary screen, imaging, WNT3A-conditioned medium, mouse C2C12, NPC library (AID 1117326)
Settings: stimulation, at 2 µM, stronger effect = higher value
Also: reference of the scale not given here.

With `CC[C@@]1(O)C(=O)OCc2c1cc1n(c2=O)Cc2c-1nc1ccccc1c2/C=N/OC(C)(C)C` as the compound, how does the nuclear beta-catenin stimulation read?
Its nuclear beta-catenin stimulation is 59.7%.

With `CC1(C)O[C@@H]2C[C@H]3[C@@H]4CCC5=CC(=O)C=C[C@]5(C)[C@@H]4[C@@H](O)C[C@]3(C)[C@]2(C(=O)CO)O1` as the compound, how does the nuclear beta-catenin stimulation read?
The nuclear beta-catenin stimulation was 1.2%.

Which nuclear beta-catenin stimulation does the source give for `Cc1ccc(S(=O)(=O)NC(=O)NC2CCCCC2)cc1` here?
The nuclear beta-catenin stimulation was 0.3%.

Which nuclear beta-catenin stimulation does the source give for `CCCCCC1Nc2cc(C(F)(F)F)c(S(N)(=O)=O)cc2S(=O)(=O)N1` (stereo not drawn) here?
Its nuclear beta-catenin stimulation is -0.2%.

For `CC(C)(C)NCC(O)COc1ccccc1OCC1CCCO1` (stereo not drawn), which nuclear beta-catenin stimulation is on record?
The nuclear beta-catenin stimulation was 2.1%.

With `NC(=O)NC1N=C([O][Al])NC1=O` (stereo not drawn) as the compound, how does the nuclear beta-catenin stimulation read?
Its nuclear beta-catenin stimulation is -0.2%.

For `CC(C)CCOC(=O)c1ccc(N(C)C)cc1`, which nuclear beta-catenin stimulation is on record?
The nuclear beta-catenin stimulation was 0.7%.

For `Nc1nc(=O)n([C@@H]2O[C@H](CO)[C@@H](O)[C@@H]2F)cc1I`, which nuclear beta-catenin stimulation is on record?
The nuclear beta-catenin stimulation was 1.8%.

Which nuclear beta-catenin stimulation does the source give for `CCOC(=O)c1cccnc1` here?
Its nuclear beta-catenin stimulation is 0.3%.

For `CCN(CC)CCOC(=O)C1(c2ccccc2)CCCC1`, which nuclear beta-catenin stimulation is on record?
The nuclear beta-catenin stimulation was -0.5%.

Which nuclear beta-catenin stimulation does the source give for `NS(=O)(=O)c1ccc(NC(=O)CCC(=O)O)cc1` here?
The nuclear beta-catenin stimulation was -0.3%.

Which nuclear beta-catenin stimulation does the source give for `CCCCCCCC(=O)OCC(O)CO` (stereo not drawn) here?
The nuclear beta-catenin stimulation was -1.7%.

For `Cc1nc(-c2ccc(Cl)cc2)oc1COC(C)(C)C(=O)O`, which nuclear beta-catenin stimulation is on record?
The nuclear beta-catenin stimulation was 0.6%.

With `CN(CC1(C)CCCO1)S(=O)(=O)c1ccc(Cl)c(S(N)(=O)=O)c1` (stereo not drawn) as the compound, how does the nuclear beta-catenin stimulation read?
Its nuclear beta-catenin stimulation is -1.9%.

For `CCC(=O)Oc1ccc2c(c1)CC[C@@H]1[C@H]2CC[C@]2(C)[C@@H](OC(=O)CC)CC[C@@H]12`, which nuclear beta-catenin stimulation is on record?
Its nuclear beta-catenin stimulation is 0.2%.

With `Nc1ccc([N+](=O)[O-])c(C(F)(F)F)c1` as the compound, how does the nuclear beta-catenin stimulation read?
The nuclear beta-catenin stimulation was -1%.

With `CN1N=C(C(N)=O)CCC1=O` as the compound, how does the nuclear beta-catenin stimulation read?
Its nuclear beta-catenin stimulation is 1.9%.

With `CC(C)(C)C(=O)OCOC(=O)C1N2C(=O)CC2S(=O)(=O)C1(C)C` (stereo not drawn) as the compound, how does the nuclear beta-catenin stimulation read?
Its nuclear beta-catenin stimulation is 1%.

Which nuclear beta-catenin stimulation does the source give for `CCCCCCCCCCCCCCCC(=O)OC(C)C` here?
The nuclear beta-catenin stimulation was 1.3%.

Which nuclear beta-catenin stimulation does the source give for `CCCCN(CCN(CCCC)C(=O)N1CCOCC1)C(=O)N1CCOCC1` here?
The nuclear beta-catenin stimulation was 1%.

With `CCc1cccc2c(CCO)c[nH]c12` as the compound, how does the nuclear beta-catenin stimulation read?
The nuclear beta-catenin stimulation was 0.4%.

With `CCc1cc(S(=O)(=O)O)c2cc(C(C)C)cccc1-2` as the compound, how does the nuclear beta-catenin stimulation read?
The nuclear beta-catenin stimulation was -2.2%.

With `O=C(O)[C@@H]1CSCN1` as the compound, how does the nuclear beta-catenin stimulation read?
Its nuclear beta-catenin stimulation is 0.2%.

With `CCN1CCN(C(=O)N[C@@H](C(=O)N[C@@H]2C(=O)N3[C@@H]2SC(C)(C)[C@H]3C(=O)O)c2ccccc2)C(=O)C1=O` as the compound, how does the nuclear beta-catenin stimulation read?
The nuclear beta-catenin stimulation was 0.9%.

For `O=C(O)c1ccccc1-c1ccc(C(F)(F)F)cc1`, which nuclear beta-catenin stimulation is on record?
Its nuclear beta-catenin stimulation is 0.7%.

Which nuclear beta-catenin stimulation does the source give for `CCCc1ncc(C(=O)O)s1` here?
Its nuclear beta-catenin stimulation is -1.2%.

With `O=c1[nH]c2ccccc2c(=O)n1CCCl` as the compound, how does the nuclear beta-catenin stimulation read?
Its nuclear beta-catenin stimulation is 1.4%.

Which nuclear beta-catenin stimulation does the source give for `CCCCCCCCCCCCCCCCCC(=O)[O][Al]` here?
The nuclear beta-catenin stimulation was -0.8%.

Which nuclear beta-catenin stimulation does the source give for `CCN[C@@H]1C[C@H](N)[C@@H](OC2OC(CN)=CCC2N)[C@H](O)[C@H]1O[C@H]1OC[C@](C)(O)[C@H](NC)[C@H]1O` (stereo partly drawn) here?
Its nuclear beta-catenin stimulation is 0%.

Which nuclear beta-catenin stimulation does the source give for `CCCCCCCC/C=C/C(=O)O` here?
Its nuclear beta-catenin stimulation is 0.6%.

With `CC[C@@]1(c2ccccc2)NC(=O)N(C)C1=O` as the compound, how does the nuclear beta-catenin stimulation read?
Its nuclear beta-catenin stimulation is 0.6%.

With `Nc1ncnc2c1ncn2Cc1c(F)cccc1Cl` as the compound, how does the nuclear beta-catenin stimulation read?
The nuclear beta-catenin stimulation was -2.1%.

With `CC(C)(C)NCC(O)COc1ccc(NC(=O)NC2CCCCC2)cc1` (stereo not drawn) as the compound, how does the nuclear beta-catenin stimulation read?
The nuclear beta-catenin stimulation was -0.1%.

With `OC[C@H]1O[C@@H](n2cnc3c(=S)nc[nH]c32)[C@H](O)[C@@H]1O` as the compound, how does the nuclear beta-catenin stimulation read?
The nuclear beta-catenin stimulation was -0.2%.

With `OCCCc1ccccc1` as the compound, how does the nuclear beta-catenin stimulation read?
The nuclear beta-catenin stimulation was 4.5%.

Which nuclear beta-catenin stimulation does the source give for `O=C(O)c1c(O)c(-c2ccccc2)nc2ccccc12` here?
The nuclear beta-catenin stimulation was -0.8%.

For `Cc1onc(-c2c(Cl)cccc2Cl)c1C(=O)Cl`, which nuclear beta-catenin stimulation is on record?
The nuclear beta-catenin stimulation was 0.5%.

For `NC(=S)N=Nc1ccc(NN=C(N)N)cc1`, which nuclear beta-catenin stimulation is on record?
Its nuclear beta-catenin stimulation is 0.5%.

With `CC(=O)O[C@@H]1CC2C3CCc4cc(OC(=O)c5ccccc5)ccc4C3CCC2(C)[C@H]1OC(C)=O` (stereo partly drawn) as the compound, how does the nuclear beta-catenin stimulation read?
Its nuclear beta-catenin stimulation is 1.1%.

Experiment: stimulators of insulin release from INS-1E, primary screen, cell-based, 5 mM glucose, NPC library (AID 1117329)
Settings: rat INS-1E insulin secretion, at 10 µM, stronger effect = higher value

For `CC[C@@]1(O)C(=O)OCc2c1cc1n(c2=O)Cc2c-1nc1ccccc1c2/C=N/OC(C)(C)C`, which insulin secretion stimulation is on record?
The insulin secretion stimulation was 2.9% (inactive).

For `CC1(C)O[C@@H]2C[C@H]3[C@@H]4CCC5=CC(=O)C=C[C@]5(C)[C@@H]4[C@@H](O)C[C@]3(C)[C@]2(C(=O)CO)O1`, which insulin secretion stimulation is on record?
The insulin secretion stimulation was -1% (inactive).

For `Cc1ccc(S(=O)(=O)NC(=O)NC2CCCCC2)cc1`, which insulin secretion stimulation is on record?
Its insulin secretion stimulation is 26.7% (active).

Which insulin secretion stimulation does the source give for `CCCCCC1Nc2cc(C(F)(F)F)c(S(N)(=O)=O)cc2S(=O)(=O)N1` (stereo not drawn) here?
The insulin secretion stimulation was 2% (inactive).

With `CC(C)(C)NCC(O)COc1ccccc1OCC1CCCO1` (stereo not drawn) as the compound, how does the insulin secretion stimulation read?
The insulin secretion stimulation was 5.4% (inactive).

Which insulin secretion stimulation does the source give for `NC(=O)NC1N=C([O][Al])NC1=O` (stereo not drawn) here?
The insulin secretion stimulation was 0.3% (inactive).

With `CC(C)CCOC(=O)c1ccc(N(C)C)cc1` as the compound, how does the insulin secretion stimulation read?
The insulin secretion stimulation was 0.4% (inactive).

Which insulin secretion stimulation does the source give for `Nc1nc(=O)n([C@@H]2O[C@H](CO)[C@@H](O)[C@@H]2F)cc1I` here?
Its insulin secretion stimulation is 0.8% (inactive).

For `CCOC(=O)c1cccnc1`, which insulin secretion stimulation is on record?
The insulin secretion stimulation was -2.3% (inactive).

With `CCN(CC)CCOC(=O)C1(c2ccccc2)CCCC1` as the compound, how does the insulin secretion stimulation read?
Its insulin secretion stimulation is 9.3% (inactive).

With `NS(=O)(=O)c1ccc(NC(=O)CCC(=O)O)cc1` as the compound, how does the insulin secretion stimulation read?
The insulin secretion stimulation was -2.4% (inactive).

For `CCCCCCCC(=O)OCC(O)CO` (stereo not drawn), which insulin secretion stimulation is on record?
The insulin secretion stimulation was 2.1% (inactive).

For `Cc1nc(-c2ccc(Cl)cc2)oc1COC(C)(C)C(=O)O`, which insulin secretion stimulation is on record?
The insulin secretion stimulation was 3.1% (inactive).

For `CN(CC1(C)CCCO1)S(=O)(=O)c1ccc(Cl)c(S(N)(=O)=O)c1` (stereo not drawn), which insulin secretion stimulation is on record?
Its insulin secretion stimulation is 2% (inactive).

Which insulin secretion stimulation does the source give for `CCC(=O)Oc1ccc2c(c1)CC[C@@H]1[C@H]2CC[C@]2(C)[C@@H](OC(=O)CC)CC[C@@H]12` here?
Its insulin secretion stimulation is 0.1% (inactive).

With `Nc1ccc([N+](=O)[O-])c(C(F)(F)F)c1` as the compound, how does the insulin secretion stimulation read?
The insulin secretion stimulation was 0.2% (inactive).

With `CN1N=C(C(N)=O)CCC1=O` as the compound, how does the insulin secretion stimulation read?
The insulin secretion stimulation was 1.05% (inactive).

Which insulin secretion stimulation does the source give for `CC(C)(C)C(=O)OCOC(=O)C1N2C(=O)CC2S(=O)(=O)C1(C)C` (stereo not drawn) here?
The insulin secretion stimulation was 1.4% (inactive).

With `CCCCCCCCCCCCCCCC(=O)OC(C)C` as the compound, how does the insulin secretion stimulation read?
The insulin secretion stimulation was 2.3% (inactive).

With `CCCCN(CCN(CCCC)C(=O)N1CCOCC1)C(=O)N1CCOCC1` as the compound, how does the insulin secretion stimulation read?
Its insulin secretion stimulation is 1.1% (inactive).

Which insulin secretion stimulation does the source give for `CCc1cccc2c(CCO)c[nH]c12` here?
The insulin secretion stimulation was 0.7% (inactive).

With `CCc1cc(S(=O)(=O)O)c2cc(C(C)C)cccc1-2` as the compound, how does the insulin secretion stimulation read?
Its insulin secretion stimulation is 0.1% (inactive).

For `O=C(O)[C@@H]1CSCN1`, which insulin secretion stimulation is on record?
Its insulin secretion stimulation is -2.5% (inactive).

With `CCN1CCN(C(=O)N[C@@H](C(=O)N[C@@H]2C(=O)N3[C@@H]2SC(C)(C)[C@H]3C(=O)O)c2ccccc2)C(=O)C1=O` as the compound, how does the insulin secretion stimulation read?
The insulin secretion stimulation was -0.5% (inactive).

For `O=C(O)c1ccccc1-c1ccc(C(F)(F)F)cc1`, which insulin secretion stimulation is on record?
Its insulin secretion stimulation is -0.1% (inactive).

With `CCCc1ncc(C(=O)O)s1` as the compound, how does the insulin secretion stimulation read?
The insulin secretion stimulation was 4.2% (inactive).

For `O=c1[nH]c2ccccc2c(=O)n1CCCl`, which insulin secretion stimulation is on record?
Its insulin secretion stimulation is 1.3% (inactive).

Which insulin secretion stimulation does the source give for `CCCCCCCCCCCCCCCCCC(=O)[O][Al]` here?
Its insulin secretion stimulation is 0.8% (inactive).

Which insulin secretion stimulation does the source give for `CCN[C@@H]1C[C@H](N)[C@@H](OC2OC(CN)=CCC2N)[C@H](O)[C@H]1O[C@H]1OC[C@](C)(O)[C@H](NC)[C@H]1O` (stereo partly drawn) here?
Its insulin secretion stimulation is 0.5% (inactive).

Which insulin secretion stimulation does the source give for `CCCCCCCC/C=C/C(=O)O` here?
Its insulin secretion stimulation is 1.9% (inactive).

With `CC[C@@]1(c2ccccc2)NC(=O)N(C)C1=O` as the compound, how does the insulin secretion stimulation read?
Its insulin secretion stimulation is -0.2% (inactive).

For `Nc1ncnc2c1ncn2Cc1c(F)cccc1Cl`, which insulin secretion stimulation is on record?
The insulin secretion stimulation was 4.3% (inactive).

For `CC(C)(C)NCC(O)COc1ccc(NC(=O)NC2CCCCC2)cc1` (stereo not drawn), which insulin secretion stimulation is on record?
The insulin secretion stimulation was 1.65% (inactive).

Which insulin secretion stimulation does the source give for `OC[C@H]1O[C@@H](n2cnc3c(=S)nc[nH]c32)[C@H](O)[C@@H]1O` here?
Its insulin secretion stimulation is 0.7% (inactive).

Which insulin secretion stimulation does the source give for `OCCCc1ccccc1` here?
The insulin secretion stimulation was 3.2% (inactive).

For `O=C(O)c1c(O)c(-c2ccccc2)nc2ccccc12`, which insulin secretion stimulation is on record?
Its insulin secretion stimulation is 3% (inactive).

Which insulin secretion stimulation does the source give for `Cc1onc(-c2c(Cl)cccc2Cl)c1C(=O)Cl` here?
The insulin secretion stimulation was 1.5% (inactive).

For `NC(=S)N=Nc1ccc(NN=C(N)N)cc1`, which insulin secretion stimulation is on record?
The insulin secretion stimulation was 6.7% (inactive).

Which insulin secretion stimulation does the source give for `CC(=O)O[C@@H]1CC2C3CCc4cc(OC(=O)c5ccccc5)ccc4C3CCC2(C)[C@H]1OC(C)=O` (stereo partly drawn) here?
Its insulin secretion stimulation is 0.5% (inactive).
